In PubChem BioAssay (Tox21):
Records with an inconclusive call do not appear. Calls of active or inactive are those of the source. Unless noted, calls come from the whole dose curve.

Columns and labels:
[1] = molecular target: Gonadotropin-releasing hormone receptor (Homo sapiens) (UniProt P30968); assay: Human gonadotropin-releasing hormone receptor (GnRHR) small molecule agonists, calcium flux assay in GnRHR-HEK293 cells (AID 1920063); note: nearly all actives have a fitted effect of over 35% in size
Summary of the method: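 Agonist activity was measured as intracellular calcium flux in HEK293 cells engineered to stably express human GnRHR. After dye loading for 1 hour at 37 C, compounds in DMSO were added and fluorescence was followed for 3 minutes.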

[2] = molecular target: KiSS-1 receptor (Homo sapiens) (UniProt Q969F8); assay: Human kisspeptin (KISS1R) small molecule agonists, calcium flux assay in KISS1R-HEK293 cells (AID 1920064; active = well fitted activation curve with a large enough effect in the repeat runs)
Summary of the method: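 Agonist activity is monitored as intracellular calcium rise in engineered HEK293 cells carrying human KISS1R. Cells are dye-loaded for 1 h at 37 C before compound addition, and fluorescence is recorded for 3 min.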

[3] = G protein-coupled receptor (GPCR) small molecule agonists, calcium flux assay: HEK293 wild type cell line counter screen (AID 1920065)
Summary of the method: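 Seed cells, incubate 18 h (37 C, 5% CO2); add calcium dye, 1 h at 37 C; pin-transfer compounds, ATP control or DMSO; read fluorescence 480/540 nm each second for 3 min.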

[4] = molecular target: 5-hydroxytryptamine receptor 2A (Homo sapiens) (UniProt P28223); assay: 5-hydroxytryptamine receptor 2A (HTR2A) small molecule antagonists, cell-based qHTS assay (AID 1963586); note: nearly all actives have a fitted effect of over 45% in size; note: potency is the fitted concentration of half-maximal effect
Summary of the method: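 CHO cells stably expressing human HTR2A were plated for 18 h at 37 C, then loaded with calcium dye for 1 h. Compounds were preincubated 5 min at room temperature before DOI (4 nM solution) was added. Kinetic fluorescence was read for 3 min.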

[5] = molecular target: 5-hydroxytryptamine receptor 2A (Homo sapiens) (UniProt P28223); assay: 5-hydroxytryptamine receptor 2A (HTR2A) small molecule agonists, cell-based qHTS assay (AID 1963587); note: nearly all actives have a fitted effect of over 30% in size
Summary of the method: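 CHO cells stably expressing human HTR2A, plated 18 h, loaded with calcium dye 1 h at 37 C. Agonist mode: compounds added and intracellular calcium fluorescence recorded kinetically for 2 min at 1 sec intervals.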

[6] = molecular target: Muscarinic acetylcholine receptor M1 (Homo sapiens) (UniProt P11229); assay: Cholinergic receptor muscarinic 1 (CHRM1) small molecule agonists, cell-based qHTS assay (AID 1963589); note: nearly all actives have a fitted effect of over 35% in size
Summary of the method: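 Cells were plated and incubated 18 h at 37 C/5% CO2, loaded with calcium dye for 1 h at 37 C, then treated with compounds in DMSO. Fluorescence was recorded kinetically at 1 sec intervals.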

[7] = molecular target: Beta-2 adrenergic receptor (Homo sapiens) (UniProt P07550); assay: Adrenergic beta2 receptor (ADRB2) small molecule antagonists, cell-based qHTS assay (AID 1963592); note: series mostly up to about 92 µM; nearly all actives have a fitted effect of over 50% in size
Summary of the method: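 Assay format: CHO-ADRB2 cells, 18-20hr seeding at 37C/5% CO2, then compound plus 1nM isoproterenol agonist mix for 0.5hr RT. Homogeneous time-resolved fluorescence cAMP detection after 1hr, expressed as 665/615 nm ratio.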

[8] = molecular target: Muscarinic acetylcholine receptor M1 (Homo sapiens) (UniProt P11229); assay: Cholinergic receptor muscarinic 1 (CHRM1) small molecule antagonists, cell-based qHTS assay (AID 1963588); note: nearly all actives have a fitted effect of over 40% in size; note: potency is the fitted concentration of half-maximal effect
Summary of the method: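 Compounds were tested at 15 concentrations in three independent runs. Dye-loaded CHRM1-CHO cells were exposed 5 min at room temperature before stimulation by acetylcholine added at 50nM. Intracellular calcium was read kinetically on FDSS for 3 min.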

[9] = cAMP Responsive Elements (CRE) small molecule agonists, cell-based qHTS assay (AID 1963590)
Summary of the method: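 Cells carrying a CRE-driven beta-lactamase reporter (HEK 293T) are seeded, incubated overnight (18 h), and treated with test compounds for 3 h at 37 C; reporter activity is then detected with a FRET substrate after 2 h at room temperature.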

[10] = molecular target: D(2) dopamine receptor (Homo sapiens) (UniProt P14416); assay: Dopamine D2 receptor (DRD2) small molecule agonists, cell-based qHTS assay (AID 1963594); note: nearly all actives have a fitted effect of over 35% in size
Summary of the method: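 HEK293 cells stably expressing human DRD2, pre-treated with PDE inhibitor Ro20-1724 (0.1 mM final) and compound 10 min at room temperature, then stimulated with NKH477 (200nM […]) for 30 min. cAMP read by HTRF (665/620 nm).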

[11] = molecular target: D(2) dopamine receptor (Homo sapiens) (UniProt P14416); assay: Dopamine D2 receptor (DRD2) small molecule antagonists, cell-based qHTS assay (AID 1963595; active = well fitted inhibition curve with a large enough effect in the signal ratio in the repeat runs, with a control signal flat; the % refers to the signal ratio)
Summary of the method: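 HEK293 cells stably expressing DRD2, preincubated with 0.1 mM Ro20-1724 and compounds 10 min, were stimulated with 200 nM NKH477 plus 12 nM quinpirole for 30 min at room temperature; cAMP measured by HTRF (665/620 nm).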

[12] = p53 small molecule agonists, cell-based qHTS assay: qHTS cell viability counter screen (AID 1963581); note: nearly all actives have a fitted effect of over 45% in size
Summary of the method: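 Viability was counter-screened in parallel with the p53 agonist reporter by measuring intracellular ATP luminescence in the same HCT-116 p53RE-bla wells after 16 h compound treatment at 37 C.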

[13] = p53 small molecule agonists, cell-based qHTS assay (AID 1963582; active = well fitted activation curve with a large enough effect in the signal ratio in the repeat runs, not every such curve was filed as active; the % refers to the signal ratio)
Summary of the method: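 Cells carrying a p53-responsive bla reporter are treated with test compounds for 16 h at 37 C; beta-lactamase activity is then detected with LiveBLAzer B/G FRET substrate after 2 h at room temperature.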

[14] = cAMP Responsive Elements (CRE) small molecule antagonists, cell-based qHTS assay (AID 1963591; active = well fitted inhibition curve with a large enough effect in the signal ratio in the repeat runs, not every such curve was filed as active; the % refers to the signal ratio)
Summary of the method: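 Cells (CRE-bla HEK 293T, DMEM with 10% dialyzed FBS and 25 mM HEPES) are seeded and incubated 18 h. Compounds are added with NKH477 agonist at 0.25 uM final for 3 h, then FRET substrate for 2 h.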

[15] = molecular target: Beta-2 adrenergic receptor (Homo sapiens) (UniProt P07550); assay: Adrenergic beta2 receptor (ADRB2) small molecule agonists, cell-based qHTS assay (AID 1963593);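 note: CHO cells stably overexpressing human ADRB2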
Summary of the method: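 CHO cells stably over-expressing ADRB2 were plated overnight at 37C, then dosed with compounds plus a stimulation mix containing 100uM IBMX and 25uM Ro-20-1724 for 0.5hr at room temperature. cAMP was measured by HTRF competition, 1hr.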

[16] = p53 small molecule agonists, cell-based qHTS assay with human liver microsomes (AID 1963577);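 note: p53 response element beta-lactamase reporter cells with liver microsomes plus NADPH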
Summary of the method: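 16 h, 37 C exposure of p53RE-bla cells to compounds with human liver microsomes and NADPH (0.5 mg/mL final each); detection via LiveBLAzer mixture, 2 h dark at room temperature.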

[17] = p53 small molecule agonists, cell-based qHTS assay with rat liver microsomes (AID 1963578)
Summary of the method: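 With rat liver microsomes and NADPH present (0.5 mg/mL final each), p53RE-bla cells are treated with compound for 16 h at 37 C. LiveBLAzer detection mixture is then applied for 2 h at room temperature in the dark.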

[18] = p53 small molecule agonists, cell-based qHTS assay with human liver microsomes: qHTS cell viability counter screen (AID 1963579); note: nearly all actives have a fitted effect of over 45% in size; note: potency is the fitted concentration of half-maximal effect
Summary of the method: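 In this multiplexed counter screen, the reporter plates were subsequently treated with CellTiter-Glo so that cell viability, reflected by luminescence, could be recorded for p53RE-bla cells dosed 16 h with compounds under microsomal activation (HLM and NADPH).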

[19] = p53 small molecule agonists, cell-based qHTS assay with rat liver microsomes: qHTS cell viability counter screen (AID 1963580); note: nearly all actives have a fitted effect of over 45% in size
Summary of the method: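 Cytotoxicity counter screen: intracellular ATP measured by CellTiter-Glo luminescence in the same wells as the beta-lactamase reporter read, on HCT-116 p53RE-bla cells exposed 16 h at 37 C to compounds with rat liver microsomes and NADPH, each 0.5 mg/mL final.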
% is set by controls: 0 for no effect and ±100 for the full control effect.

D(2) dopamine receptor (Homo sapiens), sequence (P14416 whole entry, looked up): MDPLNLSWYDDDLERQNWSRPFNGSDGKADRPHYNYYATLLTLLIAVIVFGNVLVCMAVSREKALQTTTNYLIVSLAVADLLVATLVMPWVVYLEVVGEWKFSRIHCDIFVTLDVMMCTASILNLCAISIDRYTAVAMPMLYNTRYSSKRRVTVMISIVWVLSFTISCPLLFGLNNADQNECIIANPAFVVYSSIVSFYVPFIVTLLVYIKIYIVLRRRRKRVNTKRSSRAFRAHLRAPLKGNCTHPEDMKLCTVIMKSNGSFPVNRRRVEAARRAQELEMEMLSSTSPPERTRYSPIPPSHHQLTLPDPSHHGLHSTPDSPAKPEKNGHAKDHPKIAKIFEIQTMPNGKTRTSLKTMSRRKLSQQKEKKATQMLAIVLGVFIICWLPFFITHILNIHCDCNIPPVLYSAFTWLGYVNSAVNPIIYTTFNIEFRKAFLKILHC
5-hydroxytryptamine receptor 2A (Homo sapiens), sequence (P28223 whole entry, looked up): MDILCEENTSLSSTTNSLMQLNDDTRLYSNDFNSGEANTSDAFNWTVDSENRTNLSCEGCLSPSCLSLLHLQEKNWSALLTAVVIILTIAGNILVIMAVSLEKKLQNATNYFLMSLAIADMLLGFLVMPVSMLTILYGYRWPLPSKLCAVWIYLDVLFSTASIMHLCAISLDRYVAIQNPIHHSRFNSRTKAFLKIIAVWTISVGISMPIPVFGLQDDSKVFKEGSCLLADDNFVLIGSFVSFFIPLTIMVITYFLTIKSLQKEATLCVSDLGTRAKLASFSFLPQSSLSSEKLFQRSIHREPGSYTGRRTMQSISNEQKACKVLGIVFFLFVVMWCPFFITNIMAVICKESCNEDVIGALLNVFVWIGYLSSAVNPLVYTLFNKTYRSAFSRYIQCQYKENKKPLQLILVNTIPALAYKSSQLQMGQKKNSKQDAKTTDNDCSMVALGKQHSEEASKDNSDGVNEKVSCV
Muscarinic acetylcholine receptor M1 (Homo sapiens), sequence (P11229 whole entry, looked up): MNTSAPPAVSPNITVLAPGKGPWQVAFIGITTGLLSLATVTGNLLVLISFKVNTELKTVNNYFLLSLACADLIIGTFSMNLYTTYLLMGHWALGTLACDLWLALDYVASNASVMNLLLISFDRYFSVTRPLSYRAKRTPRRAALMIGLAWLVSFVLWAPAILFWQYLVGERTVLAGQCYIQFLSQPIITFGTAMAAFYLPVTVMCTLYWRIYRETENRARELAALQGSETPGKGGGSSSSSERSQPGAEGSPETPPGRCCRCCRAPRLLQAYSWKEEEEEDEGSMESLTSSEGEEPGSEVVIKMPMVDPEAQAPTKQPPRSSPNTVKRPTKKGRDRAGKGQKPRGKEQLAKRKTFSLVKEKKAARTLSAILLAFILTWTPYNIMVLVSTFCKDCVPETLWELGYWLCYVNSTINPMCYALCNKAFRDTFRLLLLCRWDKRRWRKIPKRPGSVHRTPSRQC
Gonadotropin-releasing hormone receptor (Homo sapiens), sequence (P30968 whole entry, looked up): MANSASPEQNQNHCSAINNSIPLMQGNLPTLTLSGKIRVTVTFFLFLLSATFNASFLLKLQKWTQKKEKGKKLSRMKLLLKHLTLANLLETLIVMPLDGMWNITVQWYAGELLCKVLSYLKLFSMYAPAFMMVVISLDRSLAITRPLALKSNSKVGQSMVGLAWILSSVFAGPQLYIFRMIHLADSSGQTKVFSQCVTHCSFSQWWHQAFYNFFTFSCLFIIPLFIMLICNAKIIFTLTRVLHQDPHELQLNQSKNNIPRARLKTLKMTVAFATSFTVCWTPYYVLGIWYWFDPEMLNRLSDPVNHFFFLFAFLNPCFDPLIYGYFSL
KiSS-1 receptor (Homo sapiens), sequence (Q969F8 whole entry, looked up): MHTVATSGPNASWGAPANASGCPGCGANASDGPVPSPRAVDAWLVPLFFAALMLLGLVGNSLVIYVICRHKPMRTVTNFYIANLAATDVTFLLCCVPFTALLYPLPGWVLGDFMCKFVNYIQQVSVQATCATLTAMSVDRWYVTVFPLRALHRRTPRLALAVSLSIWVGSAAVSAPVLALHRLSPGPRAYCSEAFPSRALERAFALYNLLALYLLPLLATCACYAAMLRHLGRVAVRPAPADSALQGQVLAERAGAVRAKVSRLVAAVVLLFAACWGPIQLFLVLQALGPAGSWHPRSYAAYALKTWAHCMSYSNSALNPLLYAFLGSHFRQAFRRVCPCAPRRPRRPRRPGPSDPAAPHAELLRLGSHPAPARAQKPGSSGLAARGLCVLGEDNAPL
Beta-2 adrenergic receptor (Homo sapiens), sequence (P07550 whole entry, looked up): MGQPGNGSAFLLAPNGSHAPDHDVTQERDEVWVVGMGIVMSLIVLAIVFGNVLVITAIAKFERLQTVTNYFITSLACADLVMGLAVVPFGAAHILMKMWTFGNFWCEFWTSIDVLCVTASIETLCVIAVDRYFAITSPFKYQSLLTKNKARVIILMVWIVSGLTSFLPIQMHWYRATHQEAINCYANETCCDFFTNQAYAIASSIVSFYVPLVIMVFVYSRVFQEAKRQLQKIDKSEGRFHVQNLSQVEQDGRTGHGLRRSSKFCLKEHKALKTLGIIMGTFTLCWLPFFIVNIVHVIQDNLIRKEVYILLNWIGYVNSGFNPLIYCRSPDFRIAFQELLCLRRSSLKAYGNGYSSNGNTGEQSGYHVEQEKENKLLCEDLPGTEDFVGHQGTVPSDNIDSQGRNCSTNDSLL

Cc1c(-c2ccc(O)cc2)n(Cc2ccc(OCCN3CCCCCC3)cc2)c2ccc(O)cc12
inactive: Potency [1] | Potency [2] | Potency [3] | Potency [4] | Potency [5] | Potency [6] | Potency [7]

O=C(O)CCn1c2c(c3ccccc31)C[C@H](NS(=O)(=O)c1ccc(F)cc1)CC2
inactive: Potency [1] | Potency [2] | Potency [3] | Potency [4] | Potency [5] | Potency [8] | Potency [6] | Potency [9] | Potency [7] | Potency [10] | Potency [11]

Cc1cnc(C(=O)NCCc2ccc(S(=O)(=O)NC(=O)NC3CCCCC3)cc2)cn1
inactive: Potency [1] | Potency [2] | Potency [3] | Potency [12] | Potency [13] | Potency [14] | Potency [7] | Potency [11]

CC(=O)Nc1ccc(O)cc1
inactive: Potency [1] | Potency [2] | Potency [3] | Potency [9] | Potency [14] | Potency [7] | Potency [10] | Potency [11]

NCCCC(O)(P(=O)(O)O)P(=O)(O)O
inactive: Potency [1] | Potency [2] | Potency [3] | Potency [12] | Potency [13] | Potency [9] | Potency [7] | Potency [15] | Potency [10] | Potency [11]

COc1ccc2cc([C@H](C)C(=O)O)ccc2c1
inactive: Potency [1] | Potency [2] | Potency [3] | Potency [12] | Potency [13] | Potency [14] | Potency [7] | Potency [10] | Potency [11]

CN(C)C(=N)N=C(N)N
inactive: Potency [1] | Potency [2] | Potency [3] | Potency [12] | Potency [13] | Potency [9] | Potency [14] | Potency [7] | Potency [15] | Potency [10] | Potency [11]

O=C(CCCN1CCC(O)(c2ccc(Cl)cc2)CC1)c1ccc(F)cc1
inactive: Potency [1] | Potency [2] | Potency [3] | Potency [12] | Potency [13] | Potency [14] | Potency [7] | Potency [15]

CN1CCC(N(Cc2cccs2)c2ccccc2)CC1
active: Potency [4] 0.365 µM
inactive: Potency [1] | Potency [2] | Potency [3] | Potency [12] | Potency [5] | Potency [8] | Potency [6] | Potency [14] | Potency [7]

Cc1ccccc1
inactive: Potency [1] | Potency [2] | Potency [3] | Potency [4] | Potency [5] | Potency [8] | Potency [6] | Potency [9] | Potency [14] | Potency [7] | Potency [10] | Potency [11]

CC(C)n1c(/C=C/[C@@H](O)C[C@@H](O)CC(=O)O)c(-c2ccc(F)cc2)c2ccccc21
inactive: Potency [1] | Potency [2] | Potency [12] | Potency [9] | Potency [7] | Potency [15] | Potency [10] | Potency [11]

Nc1ccc(N=Nc2ccccc2)c(N)c1
active: Potency [4] 1.64 µM | Potency [8] 23.2 µM
inactive: Potency [1] | Potency [2] | Potency [16] | Potency [17] | Potency [18] | Potency [19] | Potency [12] | Potency [13] | Potency [5] | Potency [9] | Potency [14]

Nc1nc2ccc([N+](=O)[O-])cc2s1
inactive: Potency [1] | Potency [2] | Potency [12] | Potency [5] | Potency [6] | Potency [7]
active: Potency [18] 28.9 µM

CN1CCN(C2=Nc3cc(Cl)ccc3Nc3ccccc32)CC1
inactive: Potency [1] | Potency [2] | Potency [3] | Potency [12] | Potency [9] | Potency [14] | Potency [7]

O=C(Nc1ccc(C(=O)O)c(O)c1)c1ccccc1
inactive: Potency [1] | Potency [2] | Potency [17] | Potency [18] | Potency [19] | Potency [13] | Potency [5] | Potency [8] | Potency [9] | Potency [14] | Potency [7] | Potency [15] | Potency [10] | Potency [11]

N[C@@H](Cc1ccc(O)cc1)C(=O)O
inactive: activity change [1] -0.862% [at 5.22 µM, active compounds read high] | activation [2] 0.301% [at 6.97 µM] | activation [3] 1.73% [at 5.23 µM] | activity change, negative = cytotoxicity [12] 14.2% [at 5.99 µM] | activity, negative = inhibition [4] 17.7% [at 5.62 µM] | activation [5] 0.614% [at 7.02 µM] | activity, negative = inhibition [8] -1.5% [at 5.58 µM] | activation [6] 0.14% [at 6.97 µM] | activation [9] -0.513% [at 8.39 µM] | activity change, negative = inhibition [14] 0.559% [at 8.39 µM] | activity change, negative = inhibition [7] -0.134% [at 8.39 µM] | activation [15] 15.9% [at 8.39 µM] | activity change, negative = inhibition [11] 0.318% [at 8.38 µM]

CO[C@]1(NC(=O)CSC(F)F)C(=O)N2C(C(=O)O)=C(CSc3nnnn3CCO)CO[C@H]21
inactive: Potency [1] | Potency [2] | Potency [17] | Potency [18] | Potency [19] | Potency [12] | Potency [13] | Potency [4] | Potency [5] | Potency [8] | Potency [6] | Potency [9] | Potency [14] | Potency [7] | Potency [15] | Potency [10] | Potency [11]
